Records with an inconclusive call do not appear. Activity calls are given as the source filed them. Calls come from the whole dose curve; as a rule, active = well fitted cell-killing curve with a large enough effect; inconclusive = small, poorly fitted or top-dose-only effect, or effect the other way; inactive = no such curve, though single readings can be large or run the other way.
The compounds below were run on Jar (assay: Confirmatory qHTS for gynecologic anti-cancer compounds from libraries of approved drugs and bioactive compounds). Details: gynecologic cancer cell panel viability, ATPlite luminescence, 48 h; series mostly up to 57.6 µM.
Summary of the method: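 ATP-based luminescent viability (ATPlite) after 48 h drug treatment at 37 °C, 5% CO2, across 57.5 uM–0.977 nM in 1:3 steps. Cells seeded at 1,000 per well 16 h beforehand; IC50 values computed, HEK 293T as selectivity control.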
Note: nearly all actives have a fitted effect of over 55% in size.
Potency is the fitted concentration of half-maximal effect.

| Compound | Potency |
| --- | --- |
| Cc1cnc(Nc2ccc(OCCN3CCCC3)cc2)nc1Nc1cccc(S(=O)(=O)NC(C)(C)C)c1 | 17.2 µM (active) |
| COC(=O)c1ccc2c(C(=Nc3ccc(N(C)C(=O)CN4CCN(C)CC4)cc3)c3ccccc3)c(O)[nH]c2c1 | inactive |
| CNC1CCC(N(Cc2cccc(-c3ccncc3)c2)C(=O)c2sc3ccccc3c2Cl)CC1 (configuration not stated) | 34.3 µM (active) |
| Cc1nc(N)ncc1-c1nc(N2CCOCC2)c2sc(C(C)(C)O)cc2n1 | 7.69 µM (active) |
| CC(C)Oc1ccc(C(=O)NC(CNC(=O)CN(C)C)Cc2ccc(-c3cn4cccc(C(C)O)c4n3)cc2)cc1Cl (configuration not stated) | 0.172 µM (active) |
| c1nc2nc(Nc3ccc(N4CCOCC4)cc3)nc(NC3CCCCC3)c2[nH]1 | 9.43 µM (active) |
| Cc1cc(SCc2sc(-c3ccc(C(F)(F)F)cc3)nc2C)ccc1OCC(=O)O | inactive |
| COc1c(C)c2c(c(O)c1C/C=C(\C)CCC(=O)OCCN1CCOCC1)C(=O)OC2 | inactive |
| COc1cccc2c1C(=O)c1c(O)c3c(c(O)c1C2=O)C[C@@](O)(C(=O)CO)C[C@@H]3O[C@H]1C[C@H](N)[C@H](O[C@@H]2CCCCO2)[C@H](C)O1 | 13.7 µM (active) |
| Cc1ccc(C(=O)N(CCCN)C(c2oc3cc(Cl)ccc3c(=O)c2Cc2ccccc2)C(C)C)cc1 (configuration not stated) | 0.0137 µM (active) |
| Cc1cc(Nc2cc(N3CCN(C)CC3)nc(/C=C/c3ccccc3)n2)n[nH]1 | 24.3 µM (active) |
| CCOc1cc2ncc(C#N)c(Nc3ccc(F)c(Cl)c3)c2cc1NC(=O)/C=C/CN(C)C | 1.72 µM (active) |

Source: PubChem BioAssay AID1345085 (National Center for Advancing Translational Sciences (NCATS), 2018)
